According to PubChem BioAssay (Tox21):
Unmarked numbers belong to inactive results. Results filed as inconclusive are left out. Entries that show only a call come without a potency. Active and inactive are the calls of the source. Unless noted, calls come from the whole dose curve; as a rule, active = well fitted curve in the direction sought with a large enough effect in the repeat runs; inconclusive = weak or mixed curves; inactive = no such curve, though single readings can be large; an effect the other way counts as inactive or inconclusive.

Experiments:
[1] = target: Progesterone receptor (Homo sapiens) (UniProt P06401); experiment: qHTS assay to identify small molecule agonists of the progesterone receptor (PR) signaling pathway (AID 1346784; calls by dose curve; note: nearly all actives have a fitted effect of over 30% in size)
Sequence of Progesterone receptor (Homo sapiens) (P06401 whole entry, looked up): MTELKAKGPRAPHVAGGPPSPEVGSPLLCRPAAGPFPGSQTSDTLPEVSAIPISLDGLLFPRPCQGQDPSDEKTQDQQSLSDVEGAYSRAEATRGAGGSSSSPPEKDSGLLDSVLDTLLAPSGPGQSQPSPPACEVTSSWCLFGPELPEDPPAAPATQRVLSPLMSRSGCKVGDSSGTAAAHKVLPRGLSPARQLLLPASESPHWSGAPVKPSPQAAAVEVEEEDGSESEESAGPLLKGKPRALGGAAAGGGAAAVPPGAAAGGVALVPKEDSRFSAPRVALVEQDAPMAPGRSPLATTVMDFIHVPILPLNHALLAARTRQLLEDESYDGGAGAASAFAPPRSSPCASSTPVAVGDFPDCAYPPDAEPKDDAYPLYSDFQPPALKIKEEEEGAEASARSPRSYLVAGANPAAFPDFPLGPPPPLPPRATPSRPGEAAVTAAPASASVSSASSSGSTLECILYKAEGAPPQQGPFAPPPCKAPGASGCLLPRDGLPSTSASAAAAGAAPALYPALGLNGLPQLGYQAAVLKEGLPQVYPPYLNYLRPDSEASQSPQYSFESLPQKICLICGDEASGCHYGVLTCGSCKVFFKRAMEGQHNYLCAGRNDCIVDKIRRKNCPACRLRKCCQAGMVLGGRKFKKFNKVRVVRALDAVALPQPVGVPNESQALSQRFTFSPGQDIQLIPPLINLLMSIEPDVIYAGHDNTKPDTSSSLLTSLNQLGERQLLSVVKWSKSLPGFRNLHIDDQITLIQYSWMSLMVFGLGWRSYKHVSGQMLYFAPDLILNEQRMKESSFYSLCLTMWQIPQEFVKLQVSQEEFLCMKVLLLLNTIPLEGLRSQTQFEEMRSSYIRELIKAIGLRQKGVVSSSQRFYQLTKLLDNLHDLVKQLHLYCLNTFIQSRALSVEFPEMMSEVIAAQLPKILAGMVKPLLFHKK
Summary of the method: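 PR-UAS-bla HEK 293T cells carrying a UAS-driven beta-lactamase reporter were seeded in medium with 2% charcoal-stripped FBS, preincubated 6 hr at 37C, then exposed to compounds in DMSO for 16 hr; agonism was read by LiveBLAzer B/G FRET fluorescence.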

[2] = target: Progesterone receptor (Homo sapiens) (UniProt P06401); experiment: qHTS assay to identify small molecule antagonists of the progesterone receptor (PR) signaling pathway (AID 1346795; active = well fitted inhibition curve with a large enough effect in the signal ratio in the repeat runs, not every such curve was filed as active; the % refers to the signal ratio; note: potency is the fitted concentration of half-maximal effect)
Summary of the method: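 PR-UAS-bla HEK293T cells carrying a UAS-driven beta-lactamase reporter were plated in medium with 2% charcoal-stripped FBS and rested 6 hr at 37C. Compounds were added with 1 nM R5020 (final) for 16 hr, then FRET substrate loaded 2 hr at room temperature.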

[3] = qHTS assay to identify small molecule antagonists of the progesterone receptor (PR) signaling pathway - cell viability counter screen (AID 1346798); note: series mostly up to about 92 µM; nearly all actives have a fitted effect of over 50% in size
Summary of the method: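 PR-UAS-bla HEK293T cells in medium with 2% charcoal-stripped FBS were treated with compounds plus R5020 for 16 hr at 37C. Cell viability was then read by CellTiter-Glo luminescence after 30 min at room temperature in the same wells.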

[4] = qHTS assay to identify small molecule agonists of the progesterone receptor (PR) signaling pathway - cell viability counter screen (AID 1346799; calls by dose curve; note: nearly all actives have a fitted effect of over 45% in size)
Summary of the method: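 PR-UAS-bla HEK293T cells, 3,000 per well in medium with 2% charcoal-stripped FBS, were preincubated 6 hr at 37C, then exposed to compounds for 16 hr; viability was read as CellTiter-Glo luminescence after 30 min at room temperature.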

[5] = qHTS assay to identify small molecule agonists of the TGF-beta/Smad signaling pathway - cell viability counter screen (AID 1346829); note: top concentration of the series differs between compounds; nearly all actives have a fitted effect of over 45% in size
Summary of the method: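 In parallel with the Smad reporter read, viability of HEK 293T cells stably carrying SBE-bla is quantified by ATP luminescence following 5 hr compound treatment.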

[6] = qHTS assay to identify small molecule agonists of the TGF-beta/Smad signaling pathway (AID 1346859; active = well fitted activation curve with a large enough effect in the signal ratio in the repeat runs, not every such curve was filed as active; the % refers to the signal ratio; note: series mostly up to about 77 µM)
Summary of the method: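 HEK 293T cells stably carrying a beta-lactamase reporter driven by the Smad binding element were seeded overnight, exposed to DMSO-dissolved compounds for 5 hr at 37 C, 5% CO2, then loaded with FRET substrate for 2 hr at room temperature.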

[7] = Human pregnane X receptor (PXR) small molecule agonists, qHTS cell viability counter screen (AID 1346977); note: nearly all actives have a fitted effect of over 50% in size
Summary of the method: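 PXR-Luc HepG2 cells in medium with 5% charcoal-stripped FBS were pre-incubated 5hr, then exposed to compounds for 24hr at 37C. Viability was read in the same wells by CellTiter-Fluor fluorescence, reagent added after 23hr with a 1hr incubation.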

[8] = Caspase-3/7 induction in HepG2 cells by small molecules, qHTS assay (AID 1346978); note: nearly all actives have a fitted effect of over 15% in size
Summary of the method: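 Wild-type HepG2 cells, 2,000/well, settled 5 hr at 37 C and 5% CO2, then compound-treated for 17 hr; caspase-3/7 activity read by luminescent Caspase-Glo 3/7 after 30 min at room temperature.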

[9] = Caspase-3/7 induction in CHO-K1 cells by small molecules, qHTS cell viability counter screen (AID 1346979); note: nearly all actives have a fitted effect of over 35% in size
Summary of the method: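 Wild-type CHO-K1 cells were seeded at 1,500 per well, rested 5hr at 37 C, then exposed to compounds in DMSO. After 16hr, CellTiter-Fluor reagent was added and fluorescence read 1hr later as the viability measure.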

[10] = Caspase-3/7 induction in CHO-K1 cells by small molecules, qHTS assay (AID 1346980); note: nearly all actives have a fitted effect of over 15% in size
Summary of the method: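 Wild-type CHO-K1 cells exposed to compounds for 17hr at 37 C, 5% CO2. Caspase-3/7 activity then measured by Caspase-Glo 3/7 luminescence after 30min at room temperature.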

[11] = Caspase-3/7 induction in HepG2 cells by small molecules, qHTS cell viability counter screen (AID 1346981); note: nearly all actives have a fitted effect of over 30% in size; note: potency is the fitted concentration of half-maximal effect
Summary of the method: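 Cell viability is measured as a cytotoxicity counter screen alongside the Caspase-Glo 3/7 readout in identical wells. Wild-type HepG2 cells are treated with test compounds for 16 hr at 37 C before CellTiter-Fluor addition and a 1-hr incubation.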

[12] = target: Nuclear receptor subfamily 1 group I member 2 (Homo sapiens) (UniProt O75469); experiment: Human pregnane X receptor (PXR) small molecule agonists, qHTS assay (AID 1346982); note: nearly all actives have a fitted effect of over 35% in size; note: potency is the fitted concentration of half-maximal effect
Sequence of Nuclear receptor subfamily 1 group I member 2 (Homo sapiens) (O75469 whole entry, looked up): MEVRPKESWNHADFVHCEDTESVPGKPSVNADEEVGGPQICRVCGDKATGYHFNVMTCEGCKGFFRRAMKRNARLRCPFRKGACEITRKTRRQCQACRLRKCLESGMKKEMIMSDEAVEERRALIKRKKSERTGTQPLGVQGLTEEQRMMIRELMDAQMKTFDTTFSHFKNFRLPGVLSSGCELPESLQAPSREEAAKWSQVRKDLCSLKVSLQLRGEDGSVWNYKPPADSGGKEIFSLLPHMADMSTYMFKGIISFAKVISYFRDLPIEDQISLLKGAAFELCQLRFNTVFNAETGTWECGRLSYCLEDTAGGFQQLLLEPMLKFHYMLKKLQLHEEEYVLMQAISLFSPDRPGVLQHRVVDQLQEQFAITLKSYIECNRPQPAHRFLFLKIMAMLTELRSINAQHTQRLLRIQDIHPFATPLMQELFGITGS
Summary of the method: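 Cells: HepG2 stably carrying PXR-Luc. Medium held 5% charcoal-stripped FBS. Compounds in DMSO added after 5 hr plating, incubated 24 hr, then luminescence quantified with ONE-Glo.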

[13] = target: Cytochrome P450 2D6 (Homo sapiens) (UniProt P10635); experiment: Cytochrome P450 Family 2 Subfamily D Member 6 (CYP2D6) small molecule antagonists: luciferase reporter qHTS assay (AID 1671196); note: series mostly up to about 120 µM; nearly all actives have a fitted effect of over 50% in size
Sequence of Cytochrome P450 2D6 (Homo sapiens) (P10635 whole entry, looked up): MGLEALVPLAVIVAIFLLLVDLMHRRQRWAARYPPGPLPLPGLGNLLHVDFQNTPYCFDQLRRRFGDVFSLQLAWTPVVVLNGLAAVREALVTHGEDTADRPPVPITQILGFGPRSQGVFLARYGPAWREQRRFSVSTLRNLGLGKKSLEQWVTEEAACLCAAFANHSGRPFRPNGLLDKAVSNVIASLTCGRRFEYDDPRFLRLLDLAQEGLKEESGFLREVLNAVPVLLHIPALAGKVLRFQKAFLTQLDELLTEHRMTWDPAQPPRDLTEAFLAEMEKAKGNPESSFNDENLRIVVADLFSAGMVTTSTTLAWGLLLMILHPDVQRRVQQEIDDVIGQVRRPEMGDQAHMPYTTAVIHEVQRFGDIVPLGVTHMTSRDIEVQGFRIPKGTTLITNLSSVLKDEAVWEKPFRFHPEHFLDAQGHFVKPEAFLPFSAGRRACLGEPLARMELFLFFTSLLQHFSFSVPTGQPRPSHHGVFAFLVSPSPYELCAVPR
Summary of the method: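 Enzyme and proluciferin substrate were first combined with test chemical for 10 min at room temperature. Adding NADPH regeneration solution started a 1 h reaction, stopped with luciferin detection reagent and read by luminescence 20 min later.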

[14] = target: Thyrotropin-releasing hormone receptor (Homo sapiens) (UniProt P34981); experiment: qHTS assay to identify small molecule antagonists of the thyrotropin-releasing hormone receptor (TRHR) signaling pathway (AID 1346877; active = well fitted inhibition curve with a large enough effect in the repeat runs, not every such curve was filed as active; note: series mostly up to about 51 µM)
Sequence of Thyrotropin-releasing hormone receptor (Homo sapiens) (P34981 whole entry, looked up): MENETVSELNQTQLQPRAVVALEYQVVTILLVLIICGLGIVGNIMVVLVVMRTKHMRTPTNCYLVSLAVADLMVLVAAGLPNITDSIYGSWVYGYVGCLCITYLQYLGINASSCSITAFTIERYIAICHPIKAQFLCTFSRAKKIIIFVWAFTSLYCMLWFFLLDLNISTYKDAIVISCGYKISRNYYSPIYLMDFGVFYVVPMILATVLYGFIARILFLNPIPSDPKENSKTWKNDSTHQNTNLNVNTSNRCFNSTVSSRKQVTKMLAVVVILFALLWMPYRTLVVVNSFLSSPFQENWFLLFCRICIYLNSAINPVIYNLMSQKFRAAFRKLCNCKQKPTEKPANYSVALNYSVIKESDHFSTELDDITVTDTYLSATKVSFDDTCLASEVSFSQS
Summary of the method: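 Antagonism is measured as suppression of the calcium response to 1 nM TRH in TRHR-HEK293 cells that have been dye-loaded for 2 h at 37 °C after overnight plating. Each compound is tested at 15 concentrations in triplicate.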

[15] = target: Thyrotropin-releasing hormone receptor (Homo sapiens) (UniProt P34981); experiment: qHTS assay to identify small molecule agonists of the thyrotropin-releasing hormone receptor (TRHR) signaling pathway (AID 1346891; calls by dose curve; note: series mostly up to about 58 µM)
Summary of the method: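 TRHR-expressing HEK293 cells were plated 18 h at 37 °C/5% CO2, loaded with calcium dye 2 h at 37 °C, then given compound in DMSO; fluorescence was read kinetically for 3 min at 1 s intervals.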

[16] = target: Cytochrome P450 2C19 (Homo sapiens) (UniProt P33261); experiment: Cytochrome P450 Family 2 Subfamily C Member 19 (CYP2C19) small molecule antagonists: luciferase reporter qHTS assay (AID 1671197); note: nearly all actives have a fitted effect of over 65% in size; note: potency is the fitted concentration of half-maximal effect
Sequence of Cytochrome P450 2C19 (Homo sapiens) (P33261 whole entry, looked up): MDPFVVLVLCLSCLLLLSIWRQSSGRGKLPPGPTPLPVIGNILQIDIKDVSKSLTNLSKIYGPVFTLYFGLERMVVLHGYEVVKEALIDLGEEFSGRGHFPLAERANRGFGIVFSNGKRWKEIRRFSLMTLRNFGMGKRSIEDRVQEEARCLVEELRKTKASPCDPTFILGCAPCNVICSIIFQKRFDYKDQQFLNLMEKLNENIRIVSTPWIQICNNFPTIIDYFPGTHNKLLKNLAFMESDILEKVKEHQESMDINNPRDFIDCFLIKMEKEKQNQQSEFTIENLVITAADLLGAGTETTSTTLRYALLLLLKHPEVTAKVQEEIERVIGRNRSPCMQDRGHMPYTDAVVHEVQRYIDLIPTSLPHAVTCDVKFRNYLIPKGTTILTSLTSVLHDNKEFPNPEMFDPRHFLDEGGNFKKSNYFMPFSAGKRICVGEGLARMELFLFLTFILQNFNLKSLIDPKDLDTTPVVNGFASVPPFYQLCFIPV
Summary of the method: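 Compounds were tested on CYP2C19 activity via proluciferin conversion to luciferin. The 37C, 1 h reaction followed NADPH addition; detection reagent stopped it.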

[17] = qHTS assay to identify small molecule antagonists of the TGF-beta/Smad signaling pathway - cell viability counter screen (AID 1346824); note: nearly all actives have a fitted effect of over 50% in size
Summary of the method: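 SBE-bla HEK 293T cells, incubated overnight, then compound plus 0.25 ng/mL TGF-beta1 (stock added) for 5 hr at 37 C. Viability was read in the same wells by CellTiter-Glo luminescence after 30 min at room temperature.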

[18] = target: Nuclear receptor subfamily 1 group I member 2 (Rattus norvegicus) (UniProt Q9R1A7); experiment: Rat pregnane X receptor (rPXR) activation by small molecules, qHTS assay (AID 1346983); details: rPXR luciferase reporter cells, One-Glo luminescence, 24 h; max activation: stronger effect = higher value; note: nearly all actives have a fitted effect of over 20% in size
Sequence of Nuclear receptor subfamily 1 group I member 2 (Rattus norvegicus) (Q9R1A7 whole entry, looked up): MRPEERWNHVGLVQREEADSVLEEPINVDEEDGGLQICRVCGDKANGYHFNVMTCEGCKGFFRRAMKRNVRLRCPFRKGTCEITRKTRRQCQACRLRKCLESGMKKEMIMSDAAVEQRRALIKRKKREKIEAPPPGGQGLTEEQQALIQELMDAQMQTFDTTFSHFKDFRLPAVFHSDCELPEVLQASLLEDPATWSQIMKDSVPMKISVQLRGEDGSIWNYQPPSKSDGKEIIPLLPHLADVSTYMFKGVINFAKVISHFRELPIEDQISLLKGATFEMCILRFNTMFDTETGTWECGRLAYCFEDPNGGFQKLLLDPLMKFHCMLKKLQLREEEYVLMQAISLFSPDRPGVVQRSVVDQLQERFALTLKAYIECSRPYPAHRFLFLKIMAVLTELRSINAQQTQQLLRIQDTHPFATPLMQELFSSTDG
Summary of the method: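 Cell-based rPXR activation assay: rPXR cells, 2,000 per well, rested 5hr at 37 C, then exposed to compounds in DMSO for 24 hr at 37 C. Luciferase activity read by One-Glo luminescence after 30 min at room temperature.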

[19] = target: Nuclear receptor subfamily 1 group I member 2 (Homo sapiens) (UniProt O75469); experiment: CYP3A4 induction through human pregnane X receptor (PXR) by small molecules, qHTS assay (AID 1346984); note: nearly all actives have a fitted effect of over 40% in size
Summary of the method: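 Quantitative HTS in DPX-2 cells, i.e. HepG2 transfected with PXR response element and CYP3A4-promoter luciferase. Compounds in DMSO incubated 24hr at 37C; then P450-Glo CYP3A4 substrate, 3uM final, 3hr; One-Glo luminescence.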

[20] = target: Nuclear receptor subfamily 1 group I member 2 (Homo sapiens) (UniProt O75469); experiment: Human pregnane X receptor (PXR) activation by small molecules, qHTS assay (AID 1346985); note: nearly all actives have a fitted effect of over 40% in size
Summary of the method: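 DPX-2 cells (HepG2 co-transfected with a PXR response element and a CYP3A4-promoter luciferase construct) were seeded at 2,000 per well, rested 5 hr at 37C, then exposed to DMSO-dissolved compounds for 24 hr. Activation was read as luciferase luminescence.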

SMILES | Potency [1] | Potency [2] | Potency [3] | Potency [4] | outcome [5] | outcome [6] | Potency [7] | Potency [8] | Potency [9] | Potency [10] | Potency [11] | Potency [12] | Potency [13] | outcome [14] | outcome [15] | Potency [16] | outcome [17] | max activation [18] | Potency [19] | Potency [20]
CC(=O)CC/C=C(\C)CC/C=C(\C)CC/C=C(\C)CCC=C(C)C | inactive | inactive | inactive | inactive | inactive | inactive | inactive | inactive | inactive | inactive | inactive | 23.7 µM (active) | inactive |  |  |  |  |  |  | 
CCc1cnc(C(=O)O)c(C(=O)O)c1 | inactive | inactive | inactive | inactive | inactive | inactive | inactive | inactive | inactive | inactive | inactive | inactive | inactive | inactive | inactive | inactive |  |  |  | 
CC(C)Cc1nccs1 | inactive | inactive | inactive | inactive | inactive | inactive | inactive | inactive | inactive | inactive | inactive | inactive |  | inactive | inactive | 40.7 µM (active) |  |  |  | 
CCCCCC1CCC(=O)O1 (stereo not given) | inactive | inactive | inactive |  | inactive | inactive | inactive | inactive | inactive | inactive | inactive | inactive |  | inactive | inactive | inactive | inactive |  |  | 
CCOCCn1c(N2CCCN(C)CC2)nc2ccccc21 | inactive | inactive | inactive | inactive | inactive | inactive |  | inactive | inactive | inactive | inactive |  |  | inactive | inactive | inactive |  | 4.1% |  | 
O=c1c2ccccc2oc2ccccc12 | inactive | inactive | inactive | inactive | inactive | inactive |  | inactive | inactive | inactive | inactive | inactive | inactive | inactive | inactive | 28.3 µM (active) |  |  |  | 
Nc1ccc(C(=O)Oc2ccccc2)c(O)c1 | inactive | 23.7 µM (active) | inactive | inactive | inactive | inactive | inactive | inactive | inactive | inactive |  | inactive |  | inactive | inactive |  |  | 0.405% | inactive | inactive
C=CC(C)CCC=C(C)C (stereo not given) | inactive | inactive | inactive | inactive | inactive | inactive | inactive | inactive | inactive | inactive | inactive | inactive | inactive | inactive | inactive | inactive |  |  |  | 
O=C1c2ccccc2C(=O)C1c1ccc2ccccc2n1 | inactive | inactive | inactive | inactive | inactive |  |  | inactive |  | inactive | 6.05 µM (active) | 1.91 µM (active) |  | inactive | inactive | 3.14 µM (active) | inactive |  |  | 
CC1(C)CC(=O)CC(C)(C)N1 | inactive | inactive | inactive | inactive | inactive |  |  |  | inactive | inactive |  | inactive |  | inactive | inactive | inactive | inactive |  |  | 
CC(O)C(C)O (stereo not given) | inactive | inactive | inactive | inactive | inactive |  | inactive | inactive | inactive | inactive | inactive | inactive | inactive | inactive | inactive | inactive |  |  |  | 
CCCC1CCCC(=O)O1 (stereo not given) | inactive | inactive | inactive | inactive | inactive |  | inactive | inactive | inactive | inactive | inactive | inactive | inactive | inactive | inactive | inactive |  |  |  | 
